Screening results (PubChem)
PfHsp90 yeast 2 = growth inhibition of PfHsp90-expressing yeast, primary screen, antimalarial PfHsp90 inhibitor project, S. cerevisiae, BacTiter-Glo luminescence, single point, set 2; 310,000 tested, 0.32% active; AID 504621, 2011; inhibition, % at 9.4 µM; BacTiter-Glo ATP, 48 h; yeast lacking PDR1 and PDR3 efflux regulators;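 active = every replicate shows inhibition above about 80%, whatever the replicate mean, limit read from the data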
SKKanGAS inh = S. pyogenes SKKanGAS growth inhibitors in kanamycin, primary screen, streptokinase expression inhibitor project, SKKanGAS strain, BacTiter-Glo luminescence; 6 h; inhibition, % at 7.5 µM; 300,000 tested, 1.3% active;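 active = mean replicate score, as percent of positive control median, at least 50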;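 note: strain carries kanamycin resistance gene driven by streptokinase promoter and grows in 40 µg/ml kanamycin; loss of luminescence reflects streptokinase promoter inhibition or plain growth inhibition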
NLRP3 yeast inh = NALP3 inflammasome inhibitors in reconstituted yeast, primary screen, luminescence, uHTS; Yeast reconstituted NLRP3/ASC/caspase-1, beta-gal luminescence, 24 h; inhibition, % at 10 µM; 330,000 tested, 0.39% active; AID 2825, 2010;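 active = inhibition of 50% or more; inactive = inhibition below 50%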
tim23-1 inh = growth inhibitors of tim23-1 mutant yeast, primary screen, luminescence, uHTS; inhibition, % at 20 µM; S. cerevisiae tim23-1 growth, BacTiter-Glo luminescence, 24 h; 330,000 tested, 1.3% active; AID 463212, 2010;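 active = growth inhibition of the mutant yeast at or above 50%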;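 note: temperature-sensitive mutant grown at 25 °C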
tim10-1 inh = growth inhibitors of tim10-1 mutant yeast, primary screen, luminescence, uHTS. inhibition, % at 20 µM. 330,000 tested, 2.2% active. S. cerevisiae tim10-1 ts strain growth, BacTiter-Glo, 24 h;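 active = inhibition of at least 40%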;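 note: mutant grown at 25 °C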
TIM10 inh = growth inhibitors of isogenic TIM10 control yeast, primary screen, counter-screen for tim10-1 yeast inhibitor project, luminescence, uHTS; 330,000 tested, 1.4% active; S. cerevisiae TIM10 strain growth, BacTiter-Glo luminescence, 24 h; inhibition, % at 10 µM;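 active = inhibition of 40% or more at the single tested concentration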;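 note: wild-type TIM10 isogenic control strain grown at permissive 25 °C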
NALP3 confirm = NALP3 inhibitors retested in yeast, confirmation, luminescence, single concentration. 1,300 tested, 81% active. shares compounds with NLRP3 yeast inh. inhibition, % at 10 µM. yeast expressing human NALP3; in the data active = inhibition above about 48%
Casp1 ASC ctr = CASP1-PYCARD signaling inhibition in yeast, confirmatory test, counterassay for NLRP3 inhibitor program, one-dose. shares compounds with NLRP3 yeast inh. yeast expressing Caspase-1-ASC, luminescence counter screen. inhibition, % at 10 µM. 1,000 tested, 66% active
NALP3 yeast rt = NALP3 inhibitors in yeast, repeat test, confirmation, luminescence, single concentration, retest | yeast expressing human NALP3, luminescence read-out | inhibition, % at 10 µM | 1,000 tested, 53% active | shares compounds with NLRP3 yeast inh
tim10-1 confirm = growth inhibitors of tim10-1 mutant yeast, confirmation, single concentration, luminescence, S. cerevisiae; shares compounds with tim10-1 inh; S. cerevisiae tim10-1 ts strain growth, BacTiter-Glo, 24 h; inhibition, % at 20 µM; 7,400 tested, 56% active;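 active = inhibition of yeast growth at or above a set limit in either of two repeat tests at 20 µM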;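 note: tim10-1 mutant grown at permissive 25 °C to find synthetic lethal compounds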
tim10 confirm = growth inhibitors of wild-type TIM10 yeast, confirmation, counter-screen for tim10-1 synthetic lethality project, single concentration, luminescence, S. cerevisiae; S. cerevisiae tim10 strain growth, BacTiter-Glo luminescence, 24 h; 4,600 tested, 63% active; inhibition, % at 10 µM; AID 463215, 2010; shares compounds with TIM10 inh;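 active = inhibition of yeast growth at or above a set limit in either of two replicates at 10 µM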; note: this counterscreen used the strain with wild-type TIM10
tim23-1 confirm = tim23-1 mutant yeast growth inhibitors, confirmation, luminescence, single concentration. shares compounds with tim23-1 inh. S. cerevisiae tim23-1 growth, BacTiter-Glo luminescence, 24 h. inhibition, % at 20 µM. 4,400 tested, 83% active. AID 463218, 2010;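 active = inhibition above about 39% in either of two replicate wells at 20 µM, limit read from the data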;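 note: temperature-sensitive tim23-1 mutant grown at 25 °C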
Each line names hits and unclear results; the compound was inactive in the other large screens (follow-up assays come after a bar, where shown). The list is not random: actives were taken first. Their share in the collection is about 4.6%. Cut-off read from the data, not from the text of the source, unless noted: active = inhibition above about 50%; inactive = the rest.

Cc1cccc(NC(=O)c2cnc3ccccn3c2=O)c1	NLRP3 yeast inh 50.7, tim23-1 inh 61.3 (no result: SKKanGAS inh) | NALP3 confirm 77.2 | tim23-1 confirm 55.0
C/C(=N/NC(=O)CN1CCN(S(=O)(=O)c2ccc(Br)cc2)CC1)c1ccco1	none
Nc1nc(-c2cc(-c3ccccc3)no2)cs1	NLRP3 yeast inh 56.2, tim23-1 inh 79.7, TIM10 inh 51.2 | NALP3 confirm 75.4 | Casp1 ASC ctr 63.7 | NALP3 yeast rt 61.0 | tim10 confirm 58.5 | tim23-1 confirm 75.3
CCn1cc(C(=O)Nc2ncccc2O)c(=O)c2cc(F)c(N3CCN(C(=O)c4ccco4)CC3)cc21	none
O=C(c1ccc2nccnc2c1)N1CCCC(N2CCN(c3ccc(F)cc3)CC2)C1 (centres undefined)	none
COc1ccc(-c2nc(CS(=O)CC(=O)NC3CCCc4ccccc43)c(C)o2)cc1OC (centres undefined)	none
CCCSc1nnc(CSc2nc(C)cc(C)n2)n1C	none (no result: PfHsp90 yeast 2)
COc1ccc2[nH]c3c(C)c4ccncc4c(C)c3c2c1	SKKanGAS inh 97, NLRP3 yeast inh 89, tim23-1 inh 50, tim10-1 inh 58, TIM10 inh 59 | NALP3 confirm 96 | Casp1 ASC ctr 99 | NALP3 yeast rt 91 | tim10-1 confirm inactive | tim10 confirm 71 | tim23-1 confirm 69
Cc1cccc(/C=C/c2onc(C)c2[N+](=O)[O-])n1	NLRP3 yeast inh 89, tim23-1 inh 84, tim10-1 inh 64, TIM10 inh 68 (no result: PfHsp90 yeast 2) | NALP3 confirm 63 | Casp1 ASC ctr 96 | NALP3 yeast rt 77 | tim10-1 confirm 61 | tim10 confirm 78 | tim23-1 confirm 71
O=C(NC1CC1)C1CCN(C2CCN(C(=O)/C=C/c3cccc(F)c3F)CC2)CC1	none (no result: PfHsp90 yeast 2)
Cc1ccc(Nc2c(-c3ccccn3)nc3cc(C)ccn23)cc1	SKKanGAS inh 100.9, NLRP3 yeast inh 53.4, tim23-1 inh 57.2 | NALP3 confirm 62.8 | Casp1 ASC ctr 50.5 | NALP3 yeast rt inactive | tim23-1 confirm 50.4
Fc1cc(Cl)ccc1NC1=NCCCCC1	none
O=C1Nc2ccccc2/C1=C/c1ccccc1F	NLRP3 yeast inh 53, tim23-1 inh 53, TIM10 inh 56 | NALP3 confirm 53 | Casp1 ASC ctr inactive | NALP3 yeast rt inactive | tim10 confirm 57 | tim23-1 confirm 45
COC(=O)c1ccccc1NC1=C/C(=N\S(=O)(=O)c2ccc(C(=O)O)cc2)c2ccccc2C1=O	SKKanGAS inh 92.7, NLRP3 yeast inh 50.6, tim23-1 inh 70.8, tim10-1 inh 54.0, TIM10 inh 53.0 | NALP3 confirm 64.3 | Casp1 ASC ctr 84.0 | NALP3 yeast rt 77.0 | tim10-1 confirm 76.8 | tim10 confirm 65.3 | tim23-1 confirm 88.9
CCn1c(=O)cc(OCC(=O)NCCCN2CCCC2=O)c2ccccc21	none
NC(=O)c1cnn2c(-c3ccc(Cl)cc3Cl)ccnc12	none
COc1ccc(CNC(=O)c2c(C)oc3c2C(=O)c2ccccc2C3=O)cc1	SKKanGAS inh 87, NLRP3 yeast inh 69, tim23-1 inh 89, tim10-1 inh 83, TIM10 inh 57 | NALP3 confirm 71 | Casp1 ASC ctr inactive | NALP3 yeast rt inactive | tim10-1 confirm 74 | tim10 confirm 68 | tim23-1 confirm 86
CCOC(=O)c1cc(C(=O)c2cccs2)n2ccc(C(C)=O)cc12	NLRP3 yeast inh 54, TIM10 inh 50 | NALP3 confirm 51 | Casp1 ASC ctr 52 | NALP3 yeast rt inactive | tim10 confirm 36
FC(F)(F)Sc1ccc(NC(=S)NCc2ccccc2)cc1	NLRP3 yeast inh 52.8, tim23-1 inh 52.3, tim10-1 inh 57.9, TIM10 inh 53.0 | NALP3 confirm inactive | tim10-1 confirm 69.9 | tim10 confirm 58.7 | tim23-1 confirm 53.4
Clc1ccc(-c2nnn(Cc3nc4ccccc4s3)n2)cc1	none
Cc1ccc(/C=N/NC(=O)c2ccncc2)o1	none
CC1=NNC(=O)/C1=C\c1cn(-c2ccccc2)nc1-c1cccs1	PfHsp90 yeast 2 110, NLRP3 yeast inh 54, TIM10 inh 88 | NALP3 confirm 74 | tim10 confirm 84
Cn1cc(CN(CCO)Cc2cccs2)c(-c2ccccc2F)n1	none
CC1=C/C(=N\OS(=O)(=O)c2ccccc2)C(C)=CC1=O	PfHsp90 yeast 2 105, tim10-1 inh 91, TIM10 inh 87 (no result: SKKanGAS inh) | NALP3 confirm inactive | tim10-1 confirm 80 | tim10 confirm inactive
c1ccc2c(c1)-c1cccc3c1c-2cc1ccccc13	none (no result: PfHsp90 yeast 2, SKKanGAS inh)
COc1cc2oc3ccccc3c(=O)c2cc1OC	NLRP3 yeast inh 62, tim23-1 inh 63, tim10-1 inh 43 | NALP3 confirm 72 | Casp1 ASC ctr 55 | NALP3 yeast rt 59 | tim10-1 confirm inactive | tim23-1 confirm 53
CC(/C=N/NC(=O)c1cccs1)=C\c1ccccc1	NLRP3 yeast inh 53.8, tim23-1 inh 53.5 | NALP3 confirm 69.1 | Casp1 ASC ctr 62.7 | NALP3 yeast rt 52.5 | tim23-1 confirm 48.0
Cc1nc(Nc2nc3c(c(=O)[nH]2)CCC3)nc2ccccc12	NLRP3 yeast inh 77, tim23-1 inh 64, tim10-1 inh 60, TIM10 inh 83 | NALP3 confirm 71 | Casp1 ASC ctr inactive | NALP3 yeast rt inactive | tim10-1 confirm 72 | tim10 confirm 75 | tim23-1 confirm 62
